Records with an inconclusive call do not appear. Where a call stands in place of a potency, no number is given. Activity calls are given as the source filed them. Calls come from the whole dose curve; as a rule, active = well fitted curve in the direction sought with a large enough effect; inconclusive = small, poorly fitted or top-dose-only effect, or another doubt; inactive = no such curve, though single readings can be large; an effect the other way counts as inactive or inconclusive.
What was measured:
[1] = qHTS to identify inhibitors of the type 1 interferon - major histocompatibility complex class I in skeletal muscle: primary screen against the NCATS LOPAC collection (AID 1347405);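 note: lytic HiBiT luminescence reporting HLA-B protein level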; note: potency is the fitted concentration of half-maximal effect
In short: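 Cells: C25cl48 human myoblasts, HiBiT-tagged HLA-B*08:01, stimulated with IFN-beta 4.0 ng/ml. Compounds are titrated 1:4.3 over 7 points from 46 uM final and incubated 24 hrs; endogenous MHC class I is quantified by HiBiT lytic luminescence.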

[2] = qHTS for inhibitors of adenylyl cyclases using a fission yeast platform: a pilot screen against the NCATS LOPAC library (AID 1347410)
In short: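 Growth medium went into the plates first, then compounds were pinned (final up to 57 µM), then CHP2027 yeast were added. Plates were incubated overnight (18 h) at 30C in the dark, and GFP was measured by laser scanning cytometry.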

[3] = Validation qHTS assay for inhibitors of Activation Induced Cytidine Deaminase (AID): UDG Counterscreen signal (AID 1347427)
In short: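 Counterscreen read of UDG activity (2 U/mL, 4/3x) in the FRET deamination format with AID (1 uM, 4/3x), DJC20/DJC23 substrates (250 nM, 4x), 4 h at room temperature. NaOH stop, fluorescence at 560 ex/665 em.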

[4] = target: Single-stranded DNA cytosine deaminase (Homo sapiens) (UniProt Q9GZX7); test: Validation qHTS assay for inhibitors of Activation Induced Cytidine Deaminase (AID): AID signal (AID 1347429)
In short: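 In this coupled qHTS, AID deaminates a FRET-labelled ssDNA substrate in the presence of UDG over 4 hr at room temperature. Compounds span up to 114 uM final.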

Single-stranded DNA cytosine deaminase (Homo sapiens), sequence (Q9GZX7 whole entry, looked up): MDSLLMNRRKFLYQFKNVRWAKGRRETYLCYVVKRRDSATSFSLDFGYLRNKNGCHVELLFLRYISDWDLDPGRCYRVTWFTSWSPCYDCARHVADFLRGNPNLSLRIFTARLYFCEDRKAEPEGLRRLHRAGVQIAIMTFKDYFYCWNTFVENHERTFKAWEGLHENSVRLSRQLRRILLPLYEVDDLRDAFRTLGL

| SMILES | Potency [1] | outcome [2] | Potency [3] | Potency [4] |
| --- | --- | --- | --- | --- |
| O=[N+]([O-])/C=C/c1ccc2c(c1)OCO2 | 7.08 µM (active) | inactive | inactive | – |
| O=C1C=CC(=O)C=C1 | inactive | inactive | inactive | – |
| C[N+](C)(C)CC#CCOC(=O)Nc1cccc(Cl)c1 | inactive | inactive | inactive | – |
| O=C(NC1CN2CCC1CC2)c1cc2ccoc2cn1 (stereo not drawn) | inactive | inactive | – | – |
| OC1CCCCC1N1CCC(c2ccccc2)CC1 (stereo not drawn) | inactive | inactive | inactive | – |
| CC(=O)NBr | inactive | inactive | inactive | – |
| C[N+]1(C)CCN(c2ccccc2)CC1 | inactive | inactive | inactive | – |
| O=C1/C(=C/c2ccccc2)C[C@@]2(O)[C@H]3Cc4ccc(O)c5c4[C@@]2(CCN3CC2CC2)[C@H]1O5 | 2 µM (active) | inactive | – | – |
| CO[C@H]1CC=C2CCN3CCC4=C(CC(=O)OC4)[C@]23C1 | inactive | inactive | inactive | – |
| Cc1cc([C@@H]2CCCN2C)on1 | inactive | inactive | inactive | – |
| CCCN1CCc2cc(O)cc3c2[C@H]1Cc1ccc(O)c(O)c1-3 | inactive | inactive | inactive | – |
| CN1CC[C@@]2(C)c3cc(O)ccc3N(C)C12 (stereo partly drawn) | inactive | inactive | – | – |
| C[C@H]1C2Cc3ccc(O)cc3[C@@]1(C)CCN2CC1CC1 | inactive | inactive | – | – |
| CC(N)Cc1c[nH]c2ccc(OCc3cccs3)cc12 (stereo not drawn) | inactive | inactive | inactive | – |
| C[N+](C)(C)CCOC(=O)CBr | inactive | inactive | inactive | – |
| NCC(O)c1cc(O)c(O)cc1F (stereo not drawn) | inactive | inactive | inactive | – |
| N[C@@H](Cn1oc(=O)[nH]c1=O)C(=O)O | inactive | inactive | inactive | – |
| NCCc1ccc(S(=O)(=O)F)cc1 | inactive | inactive | inactive | – |
| CCCN(CCC)CCc1ccc(O)c(O)c1 | inactive | inactive | inactive | inactive |
| CCCN(CCC)C1Cc2cc(OC)c(OC)cc2C1 | inactive | inactive | inactive | inactive |
| N#C/C(=C/c1ccc(O)c(O)c1)C(N)=S | inactive | inactive | inactive | inactive |
| N#CCCN | inactive | inactive | inactive | inactive |
| CC1(C(=O)O)C2CCC(O2)C1(C)C(=O)O (stereo not drawn) | 12.6 µM (active) | inactive | inactive | inactive |
| OCc1cnc[nH]1 | inactive | inactive | inactive | inactive |
| Oc1ccc2c3c1O[C@H]1c4[nH]c5ccccc5c4C[C@@]4(O)C(C2)N(CC2CC2)CCC314 (stereo partly drawn) | inactive | inactive | inactive | inactive |

— PubChem BioAssay (NCATS)
